Measured values reported in the supplement of paper PMC6555819.

Assays:
Test in all cases: PBM binding z-score (relative to random genomic background probes); higher = stronger binding; sequences stand for … in GC…GCGATTGACAGCGTAGAATGAAGG
[1] = test system: RARb homodimer (NR concentration 270 nM)
Method in brief: (§1)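 Binding z-scores were set against random background probes. The data came from custom Agilent 4×180K protein-binding microarrays carrying double-stranded probes with 34-nt variable regions, incubated 1 h with ligand-free nuclear receptor dimers. Partner-specific antibodies detected binding, and scanned fluorescence was regression-normalized.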

[2] = test system: RARg:RXRa (NR concentration 270 nM, RXRa partner concentration 90 nM)
Method in brief: as §1

[3] = test system: RARg homodimer (NR concentration 270 nM)
Method in brief: as §1

[4] = test system: RXRa DBDmut IVT, anti-RXR (DBD mutation: RXRa K156A/R161A, NR concentration 90 nM)
Method in brief: as §1

[5] = test system: RXRa homodimer (NR concentration 180 nM)
Method in brief: as §1

[6] = test system: THRa:RXRa (NR concentration 90 nM, RXRa partner concentration 90 nM)
Method in brief: as §1

[7] = test system: THRa homodimer (NR concentration 90 nM)
Method in brief: as §1

[8] = test system: VDR:RXRa (NR concentration 270 nM, RXRa partner concentration 90 nM)
Method in brief: as §1

[9] = test system: VDR homodimer (NR concentration 270 nM)
Method in brief: as §1

| Sequence | PBM binding z-score [1] | PBM binding z-score [2] | PBM binding z-score [3] | PBM binding z-score [4] | PBM binding z-score [5] | PBM binding z-score [6] | PBM binding z-score [7] | PBM binding z-score [8] | PBM binding z-score [9] |
| --- | --- | --- | --- | --- | --- | --- | --- | --- | --- |
| CTATGTAGGTTAAGGGGGTCATTTAGTTTGAAAG | 3.86 | 5.19 | 3.66 | 2.54 | 5.85 | 3.83 | 2.03 | 7.32 | 5.81 |
| CTTTACGGGTCAAGGTTATAGCACGGGTGGTACG | 3.7 | 5.18 | 5.01 | 1.93 | 5.61 | 3.26 | 1.1 | 3.8 | 1.77 |
| ACATGTAGGTTAGGGTCATTCAGAAAGTAGGGAA | 3.51 | 4.16 | 3.32 | 3.02 | 5.14 | 4.05 | 3.66 | 4.52 | 3.75 |
| CTATGTAGGTTAAGGGGGTCATTCCGTTTGAAAG | 3.76 | 5.11 | 4.02 | 2.32 | 5.96 | 3.58 | 1.83 | 7.25 | 5.23 |
| GTACCAAGGTGAATAGGTCGTTGATGAGTAGGCG | 1.89 | 2.73 | 1.44 | 0.0133 | 1.92 | 1.79 | 0.526 | 0.95 | 0.496 |
| CGTCAAAGTTAAAGGTAACGTAACAGAAAGCAGC | 0.442 | 0.799 | 0.833 | 0.0376 | 0.816 | 0.694 | -0.0792 | 0.291 | -0.165 |
| ATATGTAGGTTACCGGGTCATTCAGTTTGCGCAT | 3.18 | 3.85 | 2.52 | 1.45 | 4.15 | 3.37 | 2.38 | 5.56 | 4.17 |
| ATATGTAGGTTCGGGTCATTCAGAAAGTAGGGAA | 2.51 | 2.82 | 2.25 | 2.71 | 3.45 | 3.7 | 2.82 | 3.72 | 4 |
| CGTCCAAGGTCAAAGGTCAGTAAAGAGATGACGG | 5.42 | 8.65 | 8.13 | 3.88 | 10.4 | 4.82 | 2.37 | 6.53 | 3.52 |
| CCTAGCCGGCCAATCTGGGTCACTCAAGGCTTGA | 2.25 | 1.14 | 1.24 | -0.259 | 0.623 | 3.15 | 0.859 | 0.613 | 0.329 |
| CTATGTAGGTTAAGGGGGTCATTCAGTTTGAAAG | 3.93 | 5.34 | 4 | 2.56 | 6.26 | 3.95 | 2.19 | 7.57 | 4.98 |
| CGCACTAGGTCACCAGGACAGTGAAGAGGTTGGA | 3.34 | 4.53 | 5.06 | 1.09 | 3.23 | 3.34 | 2.35 | 1.87 | 1.14 |
| CCGAGTAGGGTACGAGGGGGCATTCAGTGCGAAT | 1.62 | 1.87 | 1.59 | 1.73 | 1.03 | 2.64 | 0.475 | 4.33 | 4.03 |
| TCTCGGAGGACACGAAAGGTCTGAGCTCGACATC | 1.21 | 0.667 | 1.47 | 0.831 | 0.137 | 1.53 | 0.392 | 0.182 | -0.266 |
| CTATGTAGGCTAAGGGGGTCATTCAGTTTGAAAG | 3.39 | 4.23 | 2.53 | 1.96 | 4.7 | 3.45 | 1.51 | 6.41 | 4.02 |
| CTATGTAGGTTGAGGGGGTCATTCAGTTTGAAAG | 3.8 | 5.4 | 4.34 | 2.5 | 5.59 | 4.05 | 3.08 | 7 | 6.14 |
